Reference: PubChem BioAssay AID620 (Sanford-Burnham Center for Chemical Genomics, 2007)
In all, about 87,000 compounds went through this assay and about 360 (0.41%) were called active. No stated cut-off is given here; in the data, active means cytotoxicity above about 50%; inactive means the rest. Many of the other results were omitted from the sample, so actives are more common in it than they were.

Assay: HT1080 cell viability loss – fluorescence readout (AID 620);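 further: cells exposed to compound overnight then 4 h with Alamar Blue; 0% = vehicle DMSO and 100% = killing control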
Settings: at 10 µM, active compounds read high

SMILES	cytotoxicity
CCOC(=O)c1cnc(SCc2ccc(C)cc2)nc1N	5.8% (inactive)
COc1ccc(-n2nnnc2S(=O)(=O)CC(=O)N2CCCCC2)cc1	54.3% (active)
O=S(=O)(Nc1cccc2c1ccc1cccn12)c1cccs1	-4.6% (inactive)
Cc1cc(N2CCCC2)nc(-c2ccccc2O)n1	1.6% (inactive)
COc1ccc(-n2c(Cc3cccn3C)nnc2SCC(=O)N2CCCc3ccccc32)cc1	0.6% (inactive)
COc1ccc(NC(=O)Cn2nnc(-c3ccccc3NC(=O)c3cccs3)n2)cc1	-14.1% (inactive)
COC(=O)Nc1ccc(S(=O)(=O)N2CCCc3ccccc32)cc1	53% (active)
N#CC1=C(N)C(C#N)(C#N)[C@H](c2ccoc2)[C@H]2CN(Cc3ccccc3)CC=C12	66.1% (active)
CCSc1nnc(NC(=O)COc2ccccc2)s1	-5% (inactive)
Cc1[nH]nc2c1C(C1CC=CCC1)C(C#N)=C(N)O2 (centres undefined)	73% (active)
COC(=O)CNC(=O)[C@@]1(C)C=C[C@@H](Cc2ccccc2)N1C(=O)OC	89.9% (active)
CCOc1ccc(-c2cc(C(=O)N3CCN(c4ccccn4)CC3)c3ccccc3n2)cc1	52.4% (active)
CCOc1ccc(OCc2ccc(C(=O)Nc3cccnc3)o2)cc1	-3.1% (inactive)
COCCn1c(SCC#N)nnc1-c1ccccc1	22.4% (inactive)
CCOc1ccccc1NC(=O)CN(c1ccc(C)cc1)S(=O)(=O)c1c(C)noc1C	-3.3% (inactive)
COc1ccc(OC)c(C2CC(=O)c3c([nH]c(C(=O)OCC4CCCO4)c3C)C2)c1 (centres undefined)	-5.3% (inactive)
CN(C)CCCN1c2ccccc2Sc2ccccc21	15.9% (inactive)
COCCn1c(SCC(=O)NCc2cccs2)nnc1-c1ccc(OC)cc1	7.9% (inactive)
CC(C)(C)C1(c2ccccc2)NC(=O)N(CC(=O)N2CCOCC2)C1=O (centres undefined)	2.6% (inactive)
COc1ccc(CC(=O)N2CCCc3ccccc32)cc1	-11% (inactive)
O=C(CN1CCCC1)N1c2ccccc2Sc2ccc(C(F)(F)F)cc21	-7.9% (inactive)
COc1ccc(NC(=O)c2cc(=O)c3ccccc3o2)cn1	7% (inactive)
Cc1c(C(=O)OCC(C)C)[nH]c2c1C(=O)CC(c1ccco1)C2 (centres undefined)	63.9% (active)
CCOc1c(OC)cccc1C1CC(=O)Nc2cc(OC)c(OC)cc21 (centres undefined)	-2.2% (inactive)
O=C1NC(c2ccccc2)=C(c2nc3ccccc3s2)C(c2ccc(F)cc2)N1 (centres undefined)	-3.1% (inactive)

SMILES	cytotoxicity
Cc1ccc2[nH]c(C(=O)O)c(-c3ccccc3)c2c1	-8.4% (inactive)
COc1ccc2c(c1OC)C(=O)N1c3cccc(Cl)c3C(=O)OC21 (centres undefined)	14.4% (inactive)
COc1ccc(C(=O)C(CN2CCOCC2)c2ccccc2)cc1F (centres undefined)	25.3% (inactive)
CCOCC(=O)Nc1ccccc1C(=O)OCC	-3.7% (inactive)
CCCOC(=O)c1[nH]c2c(c1C)C(=O)CC(c1ccc(OC)c(OC)c1)C2 (centres undefined)	7.2% (inactive)
CCCCN1Cc2cc(C(=O)c3cc(F)ccc3O)cnc2NC1=O	-2.9% (inactive)
CC1CC(C)CN(C(=O)c2ccccc2Nc2ccc(SC(F)F)cc2)C1 (centres undefined)	-5.3% (inactive)
O=C1c2[nH]nc(-c3ccccc3O)c2C(c2cccc(Cl)c2)N1Cc1ccco1 (centres undefined)	3.9% (inactive)
COC(=O)C1=C(C)N(CCc2ccccc2)C(=O)C1(NS(=O)(=O)c1ccc(NC(C)=O)cc1)C(F)(F)F (centres undefined)	-19.4% (inactive)
c1ccc(CSc2ncccn2)cc1	4.3% (inactive)
CCOc1ccc(N(CC(=O)Nc2ccc(C)cc2)S(=O)(=O)c2c(C)noc2C)cc1	3.5% (inactive)
Nc1c(C(=O)NCc2ccccc2)nnn1Cc1ccc(F)cc1	1.7% (inactive)
COc1cc(NC(=O)C2CCCO2)c(C(=O)O)cc1OC (centres undefined)	6.7% (inactive)
O=C(CCl)N(c1ccccc1)c1c[nH]c2ccccc12	71% (active)
O=C(CNc1cccc2ccccc12)N/N=C/C(Br)=C/c1ccccc1	1.9% (inactive)
COc1ccc(CCNS(=O)(=O)c2ccc3c(c2)oc(=O)n3C)cc1OC	3.2% (inactive)
COc1ccc(C2=Nn3c(nnc3-c3ccncc3)SC2)cc1	-6.8% (inactive)
CCCC(C)C1C(C#N)=C(N)Oc2cc(C)oc(=O)c21 (centres undefined)	0.8% (inactive)
CCOC(=O)c1c(C)[nH]c(C(=O)COC(=O)CNC(=O)C2CCCCC2)c1C	0.3% (inactive)
CCC(C)(C)NC(=O)CN(C(=O)CCC(=O)Nc1cc(C)ccn1)c1ccc2c(c1)OCO2	-1.1% (inactive)
COc1ccc(-c2cn3cc(Cl)ccc3n2)cc1OC	98.8% (active)
CCOc1ccc(Nc2cc(C)nc(-n3nc(C)cc3C)n2)cc1	50.6% (active)
CCN(CC)c1ccc(-c2nn3c(-c4ccccc4OC)nnc3s2)cc1	50.1% (active)
COc1ccc(CNC(=O)c2c(N)n(CCCN3CCOCC3)c3nc4ccccc4nc23)cc1	15.1% (inactive)
Cc1ccc(S(=O)(=O)N2C(=S)SCC2(C)C)cc1	14.3% (inactive)

SMILES	cytotoxicity
CC(=O)c1ccc(OC(C)C)c(CN2CCCCC2)c1	1.8% (inactive)
Cc1cc(F)c(F)c(C(=O)N2CCN(C)CC2)c1Cl	6.8% (inactive)
CC(C(=O)Oc1ccc2c(c1)OCO2)N1C(=O)c2ccccc2C1=O (centres undefined)	3.4% (inactive)
c1ccc2c(c1)c1c3n2CCNC3CCC1 (centres undefined)	-2.4% (inactive)
COC(=O)C(C(C)=O)C1=C/C(=N\S(=O)(=O)c2ccc(C)cc2)c2ccccc2C1=O (centres undefined)	-13% (inactive)
C=CCOC(=O)c1[nH]c2c(c1C)C(=O)CC(c1ccco1)C2 (centres undefined)	67.5% (active)
COc1ccc(S(=O)(=O)Nc2ccc(N(C)C(C)=O)cc2)cc1	4.3% (inactive)
CCOC(=O)CSc1nc2c(c(=O)[nH]c(=O)n2C)n1C/C=C(/C)Cl	12% (inactive)
CC1=CC(C)(C)N(S(=O)(=O)c2ccc(C)cc2)c2ccc(C)cc21	64.1% (active)
COc1cc2[nH]cc(C(=O)NCCc3ccccc3)c(=O)c2cc1OC	5.3% (inactive)
CC1=C/C(=N\OS(=O)(=O)c2ccccc2)C=CC1=O	35.8% (inactive)
Cc1c(C(=O)OCC2CCCO2)[nH]c2c1C(=O)CC(c1ccc(N(C)C)cc1)C2 (centres undefined)	-2.7% (inactive)
CN(C(=O)c1cc2n(n1)C(C(F)(F)F)CC(c1ccco1)N2)c1ccc(OC(F)(F)F)cc1 (centres undefined)	-1.6% (inactive)
CC1=C(C)/C(=N/OC(=O)c2cccc([N+](=O)[O-])c2)C=CC1=O	7.5% (inactive)
CCOC(=O)COc1ccc(S(=O)(=O)N2CCN(c3ccccc3F)CC2)cc1	-0.3% (inactive)
CN1C(=O)c2ccc(S(=O)(=O)c3ccc(C(=O)O)cc3)cc2C1=O	3.3% (inactive)
Cc1nnc(SCC(=O)Nc2ccc3c(c2)OCO3)o1	12.7% (inactive)
CCCCCc1nnc(NC(=O)CS(=O)(=O)Cc2ccccc2)s1	-1.5% (inactive)
CCCCOc1ccc(CSc2nncn2N)cc1	0.8% (inactive)
CCOC(=O)CNc1c(-c2ccc(OC)cc2)nc2ccc(Cl)cn12	73.3% (active)
CCC(=O)Nc1nonc1-c1nc2ccccc2n1Cc1cccc2ccccc12	56.3% (active)
COc1cccc(Oc2nnnn2-c2ccccc2)c1	-0.2% (inactive)
Cc1cc(C)n2cc(CSc3nc4cc(Cl)ccc4o3)nc2n1	1% (inactive)
CCn1cnc2cc(NS(=O)(=O)c3ccc(C)cc3)ccc21	11.7% (inactive)
Cc1cccc2cc(CN(CCN3CCOCC3)C(=O)Nc3ccccc3F)c(=O)[nH]c12	13.6% (inactive)

SMILES	cytotoxicity
Cc1cc(NC(=O)CSc2nnc3c(C)cc4cc(C)c(C)cc4n23)no1	11.9% (inactive)
c1ccc(-n2nnnc2SCCCSc2nc3ccccc3s2)cc1	5.7% (inactive)
Cn1nnnc1Sc1ncnc2scc(-c3ccc(F)cc3)c12	20% (inactive)
Cc1c(C(N)=O)sc2ncn(CC(=O)N3CCC(C)CC3)c(=O)c12	0.9% (inactive)
O=C(CSc1ncn[nH]1)Nc1ccccc1Sc1ccc(Cl)cc1	41.7% (inactive)
CCc1ccccc1NC(=O)CN1C(=O)C2CCCN2c2ncc(Cl)cc21 (centres undefined)	-1.2% (inactive)
N#Cc1cn(CCCOc2ccccc2)c2ccccc12	24.2% (inactive)
O=C(CCc1nc(-c2ccccc2)no1)NCc1ccco1	6.9% (inactive)
COc1ccc(CC(=O)N2CCN(C(=O)c3ccco3)CC2)cc1	4.7% (inactive)
COc1ccc(NC(=O)c2oc3ccccc3c2NC(=O)COc2ccccc2OC)c(OC)c1	-4.5% (inactive)
Cc1noc(/C=C/c2ccco2)c1S(=O)(=O)N1CCC(C(=O)N(C)Cc2ccccc2)CC1	-4.4% (inactive)
N#CCCCSc1nnc(-c2ccccn2)o1	0.3% (inactive)
Nc1ccc(C(=O)n2c3ccccc3c3ccccc32)cc1	52.6% (active)
O=C(Nc1ccc(N2CCN(C(=O)c3ccco3)CC2)c(Cl)c1)c1c(F)c(F)c(F)c(F)c1F	-3% (inactive)
COc1ccc(C(=O)C(CN2CCOCC2)c2ccccc2)cc1 (centres undefined)	27% (inactive)
COc1ccc(OCc2nc3ccccc3[nH]2)cc1	5.1% (inactive)
O=C(O)C1CC=CCC1C(=O)Nc1ccc(S(=O)(=O)N2CCCc3ccccc32)cc1 (centres undefined)	-8.5% (inactive)
CCOc1ccc(-c2nc(S(=O)(=O)c3ccccc3)c(NCc3cccnc3)o2)cc1	0.3% (inactive)
Cc1cnc(C(=O)Nc2ccc(F)cc2)cn1	-11.7% (inactive)
COC(=O)CSc1cc(C)nc(SC)n1	-7.3% (inactive)
O=C(C1CCCN(Cc2cccc(F)c2)C1)N1CCCCC1 (centres undefined)	14.1% (inactive)
CCOc1ccc(NC(=O)N2CCC(NC(=O)c3ccco3)CC2)cc1	4.5% (inactive)
Cc1c(C(=O)OCC(C)C)[nH]c2c1C(=O)CC(c1cccs1)C2 (centres undefined)	66% (active)
OCCN1CCN(CCCN2c3ccccc3Sc3ccc(Cl)cc32)CC1	22.8% (inactive)
